Test results published in PubChem BioAssay (NCATS).
Values without a mark were called inactive. Results filed as inconclusive are left out. Entries that show only a call come without a potency. Activity calls are given as the source filed them. Unless noted, calls follow the shape of the dose curve; as a rule, active = well fitted curve in the direction sought with a large enough effect; inconclusive = small, poorly fitted or top-dose-only effect, or another doubt; inactive = no such curve, though single readings can be large; an effect the other way counts as inactive or inconclusive.

Tests used:
[1] = Confirmation and Secondary Assay for Modulators of Hemoglobin Beta Chain Splicing at IVS2 654 locus (AID 910);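 also: HeLa cells stably carrying EGFP split by mutant beta-globin IVS2-654 intron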
Outline: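 HeLa cells stably expressing EGFP interrupted by β-globin IVS2-654 intron, seeded overnight in Opti-MEM/2% FCS, then treated 2 days at 37 °C. Restored splicing read as total peak GFP intensity per well by laser scanning cytometry (488 nm excitation, 500–520 nm emission); 500 nM antisense PNA as control.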

[2] = Confirmation and Secondary Assay for Modulators of Hemoglobin Beta Chain Splicing at IVS2 705 locus (AID 930);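 also: HeLa cells stably expressing the EGFP-705 splicing reporter; GFP fluorescence per well restored by corrected splicing of the IVS2-705 intron in EGFP; series mostly up to about 46 µM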
Outline: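 Secondary splice-site specificity test uses HeLa expressing CMV-driven EGFP interrupted by IVS2-705; cells were treated 2 days at 37C with 500 nM antisense PNA as positive control.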

[3] = Cell Viability - LYMP2-001 (AID 921); also: series mostly up to about 92 µM; nearly all actives have a fitted effect of over 70% in size
Outline: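 CellTiter-Glo luminescence (intracellular ATP) after 24 hr compound exposure at 37 C, 2500 lymphoblastoid cells/well in complete medium. AC50 fitted with standard Hill equation; tetraoctylammonium bromide positive control.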

[4] = MultiTox-Fluor Cytotoxicity Assay - LYMP1-001 - Dead Cells (AID 946)
Outline: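 AC50 from Hill fit of concentration-response; data normalized to DMSO (basal) and 15 uM tetraoctylammonium bromide (100%). LYMP1-001 lymphoblastoid cells, 2500/well, 16 hr compound at 37 C; dead-cell protease fluorescence, Ex/Em 485/520.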

[5] = Cell Viability - LYMP1-002 - Assay at 16 hr (AID 948)
Outline: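 LYMP1-002 human lymphoblastoid cells, 2500/well; 5 hr 37 C; cpd 16 hr 37 C; CellTiter-Glo 30 min RT; luminescence (ATP). Concentration-response, Hill-fit AC50. Pos ctrl tetraoctylammonium bromide.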

[6] = MultiTox-Fluor Cytotoxicity Assay - LYMP1-002 - Live Cells (AID 955);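 also: cells exposed to compound for 16 hours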
Outline: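 After 16 h compound exposure at 37 C, live LYMP1-002 lymphoblastoid cells (2500/well) were quantified by cleavage of cell-permeant GF-AFC substrate, read at 405/510 nm after 60 min. Concentration-response fitted with Hill equation for AC50.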

[7] = MultiTox-Fluor Cytotoxicity Assay - LYMP1-003 - Dead Cells (AID 961); also: nearly all actives have a fitted effect of over 70% in size
Outline: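 Human lymphoblastoid LYMP1-003 cells (2500/well) were treated with compounds for 16 hr at 37 C in complete medium. Dead-cell protease release was read by bis-AAF-R110 fluorescence (Ex/Em 485/520). AC50 came from Hill fits, normalized to DMSO and 15 uM tetraoctylammonium bromide.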

[8] = qHTS Assay for Identification of Small Molecule Agonists for Thrombopoietin (TPO) Signaling Pathway (AID 917); also: potency is read from the fitted curve at half-maximal effect
Outline: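 Ba/F3 (mouse) + hTPO receptor + GpIIb-promoter luciferase; IL-3 withdrawn overnight; compound + 26 pM TPO (EC50), 24 hrs, 37 C, 5% CO2; Steadylite luminescence, 10 min RT.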

[9] = target: Muscarinic acetylcholine receptor M1 (Rattus norvegicus) (UniProt P08482); experiment: qHTS Assay for Antagonists of Acetylcholine Muscarinic M1 Receptor: Kinetic Measurement of Intracellular Calcium Response (AID 943);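 also: Fluo-4 calcium signal as peak divided by basal fluorescence over 4 min; series mostly up to about 35 µM; nearly all actives have a fitted effect of over 75% in size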
Chain of Muscarinic acetylcholine receptor M1 (Rattus norvegicus) (P08482 whole entry, looked up): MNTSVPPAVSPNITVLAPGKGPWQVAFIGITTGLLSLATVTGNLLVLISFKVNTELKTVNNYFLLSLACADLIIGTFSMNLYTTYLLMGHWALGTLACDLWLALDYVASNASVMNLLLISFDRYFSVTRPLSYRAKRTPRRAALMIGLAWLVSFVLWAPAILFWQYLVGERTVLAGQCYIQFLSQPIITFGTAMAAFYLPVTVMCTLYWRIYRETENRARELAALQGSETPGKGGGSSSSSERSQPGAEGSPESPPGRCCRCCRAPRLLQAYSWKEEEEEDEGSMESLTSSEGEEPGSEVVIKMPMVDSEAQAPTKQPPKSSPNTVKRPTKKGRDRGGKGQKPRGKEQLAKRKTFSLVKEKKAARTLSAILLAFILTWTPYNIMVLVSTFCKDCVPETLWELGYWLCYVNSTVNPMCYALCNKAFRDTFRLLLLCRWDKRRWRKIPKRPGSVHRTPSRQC
Outline: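 Antagonism measured as reduction of carbachol-evoked (EC80, 100 nM final) calcium flux in rat M1-CHO cells after 10 min compound exposure. Fluo-4 signal read kinetically; ratio of maximal to basal fluorescence.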

[10] = target: Muscarinic acetylcholine receptor M1 (Rattus norvegicus) (UniProt P08482); experiment: qHTS Assay for Antagonists of Acetylcholine Muscarinic M1 Receptor: Measurement of IP-One Response (AID 944); also: nearly all actives have a fitted effect of over 75% in size; also: potency is read from the fitted curve at half-maximal effect
Outline: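 IP1 accumulation measured via TR-FRET between d2-IP1 and Eu-cryptate anti-IP1 antibody after carbachol (200 nM, EC80) stimulation for 30 min; rat M1-transfected CHO cells received compound 10 min before agonist.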

[11] = target: Pyruvate kinase (Leishmania mexicana) (UniProt Q27686); experiment: qHTS Validation Assay for Inhibitors of Leishmania Mexicana Pyruvate Kinase (AID 945); also: potency is read from the fitted curve at half-maximal effect
Chain of Pyruvate kinase (Leishmania mexicana) (Q27686 2-499 E452W): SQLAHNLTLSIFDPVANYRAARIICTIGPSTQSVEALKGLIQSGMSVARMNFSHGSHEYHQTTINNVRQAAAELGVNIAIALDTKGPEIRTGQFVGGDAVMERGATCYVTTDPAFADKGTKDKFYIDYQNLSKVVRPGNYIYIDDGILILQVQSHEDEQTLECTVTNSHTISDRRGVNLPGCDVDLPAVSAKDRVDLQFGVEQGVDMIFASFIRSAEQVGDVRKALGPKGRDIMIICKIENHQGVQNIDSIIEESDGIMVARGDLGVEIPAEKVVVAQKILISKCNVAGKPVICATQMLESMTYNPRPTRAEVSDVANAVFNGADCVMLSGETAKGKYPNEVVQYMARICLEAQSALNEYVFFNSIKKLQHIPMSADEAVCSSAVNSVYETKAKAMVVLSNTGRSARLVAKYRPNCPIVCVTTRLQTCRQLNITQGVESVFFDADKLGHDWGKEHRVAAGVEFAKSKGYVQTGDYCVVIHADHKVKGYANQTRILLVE
Outline: (§1)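 Read-out: luminescence from PKLight stop/detection reagent, data normalized to DMSO. Reaction: 0.2 nM E451W LmPYK, 0.5 mM PEP, 0.1 mM ADP, pH 7.2, 1 h room temperature.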

[12] = target: Pyruvate kinase PKM (Homo sapiens) (UniProt P14618); experiment: qHTS Assay for Activators of Human Muscle Pyruvate Kinase (AID 954; active = well fitted curve in the direction sought with a large enough effect, not every such curve was filed as active)
Chain of Pyruvate kinase PKM (Homo sapiens) (P14618 whole entry, looked up): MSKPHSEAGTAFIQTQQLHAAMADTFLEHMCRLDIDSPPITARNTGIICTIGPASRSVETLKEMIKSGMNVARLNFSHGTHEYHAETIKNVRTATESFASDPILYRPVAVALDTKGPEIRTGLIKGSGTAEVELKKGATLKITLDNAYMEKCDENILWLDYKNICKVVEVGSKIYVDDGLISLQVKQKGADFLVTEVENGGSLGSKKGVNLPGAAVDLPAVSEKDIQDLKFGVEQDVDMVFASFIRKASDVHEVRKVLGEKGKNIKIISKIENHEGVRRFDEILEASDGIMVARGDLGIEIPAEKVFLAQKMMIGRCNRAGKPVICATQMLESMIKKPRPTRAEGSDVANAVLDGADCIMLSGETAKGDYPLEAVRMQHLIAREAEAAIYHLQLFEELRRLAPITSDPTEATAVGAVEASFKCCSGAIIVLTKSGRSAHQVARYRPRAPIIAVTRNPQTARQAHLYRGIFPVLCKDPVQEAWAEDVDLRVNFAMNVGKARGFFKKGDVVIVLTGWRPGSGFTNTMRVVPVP
Outline: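 A coupled luminescent readout tracked ATP made from ADP by purified PKM2. Final conditions included 0.1 nM enzyme, PEP and ADP at 0.5 and 0.1 mM, pH 7.2 imidazole buffer with BSA, and a one-hour room-temperature reaction.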

[13] = target: Pyruvate kinase (Leishmania mexicana) (UniProt Q27686); experiment: qHTS Validation Assay for Activators of Leishmania Mexicana Pyruvate Kinase (AID 959)
Outline: as §1

[14] = qHTS Assay for Identification of Small Molecule Antagonists for Thrombopoietin (TPO) Signaling Pathway (AID 918); conditions: TPO-dependent cell signaling reporter, antagonist mode; also: potency is read from the fitted curve at half-maximal effect; nearly all actives have a fitted effect of over 60% in size
Outline: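 Inhibition read as reduced luciferase luminescence after 24 h at 37 C in IL-3-deprived Ba/F3 cells carrying human TPO receptor and GPIIb-promoter reporter, stimulated with 26 pM TPO (final, its EC50) alongside compound.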

With `COc1cc(NC(C)CCCN)c2ncccc2c1` (stereo not drawn) as the compound, how does the outcome [1] read?
Its outcome is “inactive”.

What about the outcome [2] of the same compound?
The outcome was “inactive”.

What does the source list for `CC(C(=O)O)c1ccc(C(=O)c2cccs2)cc1` (stereo not drawn)?
outcome [1]: inactive; outcome [2]: inactive

For `CC(C(=O)O)c1ccc2c(c1)[nH]c1ccc(Cl)cc12` (stereo not drawn), which outcome [1] is on record?
Its outcome is “inactive”.

What about the outcome [2] of the same compound?
The outcome was “inactive”.

For `N=C(N)N`, which outcome [1] is on record?
Its outcome is “inactive”.

And the outcome [2]?
The outcome was “inactive”.

For `O=C(O)c1ccccc1Nc1cccc(C(F)(F)F)c1`, which outcome [1] is on record?
Its outcome is “inactive”.

And the outcome [2]?
Its outcome is “inactive”.

Which results are given for `O=C(O)c1cc(O)c(O)c(O)c1`?
outcome [1]: inactive; Potency [3]: inactive; outcome [2]: inactive; Potency [4]: inactive; Potency [5]: inactive; Potency [6]: inactive; Potency [7]: inactive

For `Cc1c(Nc2ncccc2C(=O)O)cccc1C(F)(F)F`, which outcome [1] is on record?
The outcome was “inactive”.

What about the outcome [2] of the same compound?
Its outcome is “inactive”.

For `Cc1ccc(C(=O)c2ccc(CC(=O)O)n2C)cc1`, which outcome [1] is on record?
The outcome was “inactive”.

And the outcome [2]?
The outcome was “inactive”.

With `CCCCC1C(=O)N(c2ccccc2)N(c2ccc(O)cc2)C1=O` (stereo not drawn) as the compound, how does the outcome [1] read?
Its outcome is “inactive”.

And the outcome [2]?
The outcome was “inactive”.

With `CCCN(CC1CC1)c1nc(C)nc(Nc2c(Cl)cc(Cl)cc2Cl)c1Cl` as the compound, how does the Potency [8] read?
The Potency was “inactive”.

And the Potency [9]?
The Potency was “inactive”.

What about the Potency [10] of the same compound?
Its Potency is “inactive”.

And the Potency [11]?
Its Potency is “inactive”.

And the outcome [12]?
The outcome was “inactive”.

What does the source list for `O=C(O)[C@@H]1C[C@@H](C(=O)O)N1`?
Potency [8]: inactive; Potency [9]: inactive; Potency [10]: inactive; Potency [11]: inactive; outcome [12]: inactive

Which Potency [8] does the source give for `CCCCN1CCC(n2c(=O)[nH]c3ccccc32)CC1` here?
The Potency was “inactive”.

What about the Potency [9] of the same compound?
Its Potency is “inactive”.

What about the Potency [11] of the same compound?
The Potency was “inactive”.

What about the outcome [12] of the same compound?
Its outcome is “inactive”.

Which Potency [8] does the source give for `O=C1NC(O)=NC1(c1ccccc1)c1ccccc1` here?
The Potency was “inactive”.

What about the Potency [11] of the same compound?
Its Potency is “inactive”.

And the outcome [12]?
Its outcome is “inactive”.

Which results are given for `NC(=O)C(=O)O`?
Potency [8]: inactive; Potency [9]: inactive; Potency [10]: inactive; Potency [11]: inactive; outcome [12]: inactive

For `Clc1ccc(N2CCN(Cc3c[nH]c4ncccc34)CC2)cc1`, which Potency [8] is on record?
Its Potency is “inactive”.

What about the Potency [10] of the same compound?
The Potency was “inactive”.

What about the Potency [11] of the same compound?
The Potency was “inactive”.

What about the outcome [12] of the same compound?
Its outcome is “inactive”.

For `O=c1[nH]c2cc(C(F)(F)F)ccc2n1-c1cc(C(F)(F)F)ccc1O`, which Potency [8] is on record?
Its Potency is “inactive”.

And the Potency [9]?
The Potency was “inactive”.

What about the Potency [10] of the same compound?
The Potency was “inactive”.

What about the Potency [11] of the same compound?
Its Potency is “inactive”.

What about the outcome [12] of the same compound?
Its outcome is “inactive”.

Which Potency [8] does the source give for `CC1(C)CCC=[N+]1[O-]` here?
The Potency was “inactive”.

What about the Potency [9] of the same compound?
Its Potency is “inactive”.

And the Potency [10]?
The Potency was 11.2 µM (active).

And the Potency [11]?
Its Potency is “inactive”.

What about the outcome [12] of the same compound?
Its outcome is “inactive”.

What does the source list for `CCCn1c(=O)c2[nH]c(-c3ccc(OCC(=O)NCCN)cc3)nc2n(CCC)c1=O`?
Potency [8]: inactive; Potency [11]: inactive; outcome [12]: inactive

Which results are given for `COc1cccc(C(=O)NCCN2CCN(c3ccc(Cl)cc3)CC2)c1`?
Potency [8]: inactive; Potency [11]: inactive; outcome [12]: inactive

Which Potency [8] does the source give for `CC(C)NC[C@H](O)COc1cccc2[nH]ccc12` here?
The Potency was “inactive”.

And the Potency [11]?
The Potency was “inactive”.

What about the outcome [12] of the same compound?
Its outcome is “inactive”.

For `CN1CCc2cc(NC(=O)Nc3cccnc3)ccc21`, which Potency [8] is on record?
The Potency was 1.58 µM (active).

What about the Potency [9] of the same compound?
The Potency was “inactive”.

What about the Potency [11] of the same compound?
The Potency was 20 µM (active).

What about the outcome [12] of the same compound?
The outcome was “inactive”.

What about the Potency [13] of the same compound?
Its Potency is “inactive”.

Which results are given for `CCCCCCCC/C=C\CCCCCCCC(=O)NCCO`?
Potency [8]: inactive; Potency [9]: inactive; Potency [10]: inactive; Potency [11]: inactive; outcome [12]: inactive

Which Potency [14] does the source give for `O=Nc1ccc2oc(=O)ccc2c1` here?
The Potency was 5.01 µM (active).

And the Potency [9]?
The Potency was “inactive”.

And the Potency [10]?
The Potency was “inactive”.

And the Potency [11]?
The Potency was “inactive”.

What about the outcome [12] of the same compound?
Its outcome is “inactive”.
